Results on 172 sequences are retold here after publication PMC4242493, “Sequence specificity incompletely defines the genome-wide occupancy of Myc”.

Over roughly 33,000 sequences, “normalized occupancy” has its median near 0.075; the highest 2% begin near 0.095. For the sample, the highest values were picked, then their nearest neighbours and some sequences at random.

MaxL homodimer, sequence (P61244 whole entry): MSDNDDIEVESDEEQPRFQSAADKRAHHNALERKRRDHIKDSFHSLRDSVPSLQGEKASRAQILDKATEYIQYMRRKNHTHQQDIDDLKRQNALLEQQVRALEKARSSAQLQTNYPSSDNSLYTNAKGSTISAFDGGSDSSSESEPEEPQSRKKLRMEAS

The target of the experiment is MaxL homodimer (Homo sapiens, UniProt P61244 1-160). Kind of experiment: universal protein-binding microarray (PBM); PBS-based mixture, 10 nM His-tagged protein dimer, 2% milk, 200 ng/uL BSA, 50 ng/uL salmon testes DNA, 0.02% TX-100; detection with Alexa 488 anti-His antibody;; high values mean tight binding. The conditions noted are these: protein: recombinant; tags: C-terminal His-tag (pET21a); chain copies: 2; dsDNA, one strand shown. In short, it runs like this:
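Arrays of the 'all 10-mer' universal design (Agilent 4 x 44 K) were exposed to 10 nM His-tagged protein dimer, stained with 10 ng/μL fluorophore-conjugated anti-His antibody and read on a GenePix 4400A to give a fluorescence intensity for each 8-mer. Binding occupancy is each intensity divided by the highest-ranked intensity.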
GTGCGTGA: the binding signal was found to be 0.0887 normalized occupancy.

For AACATGCT, the binding signal came to 0.0905 normalized occupancy.

Consider CCTGTGCG, for which the binding signal came out at 0.0733 normalized occupancy.

As for TCTTTCAA, the binding signal amounted to 0.0757 normalized occupancy.

Regarding AAACAGCA, the binding signal came to 0.0759 normalized occupancy.

For the sequence ACACCACA, the binding signal was determined as 0.083 normalized occupancy.

In the case of AATCGGGA, the binding signal is 0.0782 normalized occupancy.

Consider CACCATGG, for which the binding signal was 0.0885 normalized occupancy.

As to CCGTGTAC, the binding signal turned out to be 0.0796 normalized occupancy.

ATACGTTC: the binding signal is 0.0794 normalized occupancy.

For the sequence GTACAAGA, the binding signal came to 0.0806 normalized occupancy.

Take AGACATTG: the binding signal worked out at 0.0768 normalized occupancy.

In the case of AGTACTAA, the binding signal is 0.0769 normalized occupancy.

Turning to AGCACATC, the binding signal was determined as 0.0841 normalized occupancy.

As for GTACGGAA, the binding signal came out at 0.0756 normalized occupancy.

As to CTCATGGC, the binding signal was 0.0965 normalized occupancy.

With AACGCATC, the binding signal came to 0.0731 normalized occupancy.

On to AGACCTTA, for which the binding signal turned out to be 0.0772 normalized occupancy.

As for CCCGCGCC, the binding signal stood at 0.0733 normalized occupancy.

With ACAAATTG, the binding signal was determined as 0.0753 normalized occupancy.

With AAAACGTA, the binding signal was 0.0744 normalized occupancy.

As for CAACGTCA, the binding signal was 0.0743 normalized occupancy.

Consider ACGAGGCT, for which the binding signal came to 0.0805 normalized occupancy.

ATGTCACA: the binding signal amounted to 0.0852 normalized occupancy.

Consider AAAACGAG, for which the binding signal came to 0.0747 normalized occupancy.

Consider CCACATGA, for which the binding signal turned out to be 0.134 normalized occupancy.

Take AACGTTAG: the binding signal stood at 0.0732 normalized occupancy.

For the sequence TCACTTAA, the binding signal is 0.078 normalized occupancy.

AGCATGCA: the binding signal turned out to be 0.114 normalized occupancy.

Turning to GAGCATCA, the binding signal is 0.0734 normalized occupancy.

Take ATACAACA: the binding signal turned out to be 0.0788 normalized occupancy.

For the sequence AGTGTTAA, the binding signal amounted to 0.0742 normalized occupancy.

Regarding ACCGTGAT, the binding signal stood at 0.0871 normalized occupancy.

As for TGTGCACA, the binding signal is 0.0902 normalized occupancy.

Turning to ACCATGTA, the binding signal was 0.0876 normalized occupancy.

Take GAAAGCGC: the binding signal was 0.0724 normalized occupancy.

For the sequence TCATTGCA, the binding signal is 0.0829 normalized occupancy.

With GGATTTGA, the binding signal was 0.0761 normalized occupancy.

As for TTACTAAA, the binding signal was determined as 0.0728 normalized occupancy.

In the case of TAACATGA, the binding signal was 0.0906 normalized occupancy.

As for ATTAAAGA, the binding signal worked out at 0.0773 normalized occupancy.

With ACCTCGTC, the binding signal amounted to 0.0738 normalized occupancy.

With TGCCAGAA, the binding signal was determined as 0.0775 normalized occupancy.

Regarding CTACGCCA, the binding signal is 0.0777 normalized occupancy.

With AATGCAGG, the binding signal is 0.08 normalized occupancy.

As to ATGCGTTC, the binding signal was 0.0856 normalized occupancy.

As to ACGTGCCT, the binding signal is 0.0959 normalized occupancy.

Take CCACGTAG: the binding signal came out at 0.0817 normalized occupancy.

Consider ACGCCGCG, for which the binding signal amounted to 0.0773 normalized occupancy.

Regarding TCACGCCA, the binding signal was 0.0851 normalized occupancy.

Turning to CACGCTGA, the binding signal turned out to be 0.115 normalized occupancy.

In the case of CATTAGAA, the binding signal is 0.0752 normalized occupancy.

For CAACACGC, the binding signal is 0.0995 normalized occupancy.

CACGCCTG: the binding signal came out at 0.0966 normalized occupancy.

Regarding CAAACGTC, the binding signal is 0.0739 normalized occupancy.

ATGATAAG: the binding signal was determined as 0.0844 normalized occupancy.

With ATAAGCTG, the binding signal was 0.0801 normalized occupancy.

As to CATCTCTA, the binding signal was determined as 0.0817 normalized occupancy.

Consider CGTCACTC, for which the binding signal was found to be 0.074 normalized occupancy.

For AACATGTT, the binding signal is 0.0895 normalized occupancy.

TGCCAAAA: the binding signal came out at 0.0792 normalized occupancy.

On to CACCCATC, for which the binding signal was 0.0827 normalized occupancy.

As for ACATATCC, the binding signal amounted to 0.0835 normalized occupancy.

Turning to GCAGAATA, the binding signal was 0.0753 normalized occupancy.

For the sequence CTGCTCTC, the binding signal turned out to be 0.0736 normalized occupancy.

On to AGTGCATG, for which the binding signal was 0.0988 normalized occupancy.

With GGAGTGCA, the binding signal was found to be 0.0787 normalized occupancy.

For the sequence ACGTGACT, the binding signal was determined as 0.0933 normalized occupancy.

Turning to AAAATTGA, the binding signal stood at 0.0757 normalized occupancy.

For ACATGAAG, the binding signal turned out to be 0.0842 normalized occupancy.

As to AAGCGTGC, the binding signal amounted to 0.104 normalized occupancy.

Regarding ACACGATG, the binding signal stood at 0.0969 normalized occupancy.

Consider ATGTGGAA, for which the binding signal amounted to 0.0936 normalized occupancy.

GGGTGGGA: the binding signal came to 0.085 normalized occupancy.

Turning to GTCAGAGA, the binding signal is 0.073 normalized occupancy.

In the case of GTATTGAC, the binding signal was 0.0759 normalized occupancy.

As for ACTAGTTA, the binding signal was found to be 0.0749 normalized occupancy.

On to CACACATC, for which the binding signal worked out at 0.0888 normalized occupancy.

Turning to ACAGGGAG, the binding signal is 0.0726 normalized occupancy.

In the case of CATATGCA, the binding signal turned out to be 0.0978 normalized occupancy.

Turning to AATCATGC, the binding signal stood at 0.0958 normalized occupancy.

In the case of AGGTGGAG, the binding signal was 0.0827 normalized occupancy.

Take ACACCAAG: the binding signal stood at 0.0798 normalized occupancy.

Take AGAGTGAC: the binding signal was determined as 0.0747 normalized occupancy.

For the sequence CGCGCGCA, the binding signal worked out at 0.075 normalized occupancy.

Regarding ATCATGAG, the binding signal came out at 0.09 normalized occupancy.

For the sequence ATGTGCGA, the binding signal turned out to be 0.0863 normalized occupancy.

With CGCAGTAC, the binding signal amounted to 0.0724 normalized occupancy.

Take AGCACGCT: the binding signal worked out at 0.104 normalized occupancy.

Regarding AACCTCTA, the binding signal is 0.0738 normalized occupancy.

Turning to CACGTTGC, the binding signal was 0.131 normalized occupancy.

Regarding ACGTGTGA, the binding signal stood at 0.105 normalized occupancy.

As to GAGAACTA, the binding signal came out at 0.0732 normalized occupancy.

As for GCGTACAA, the binding signal was 0.0756 normalized occupancy.

Turning to CCGTGGGA, the binding signal is 0.0775 normalized occupancy.

For the sequence CCGATGAC, the binding signal was found to be 0.0747 normalized occupancy.

Turning to CAGTGCTC, the binding signal worked out at 0.0745 normalized occupancy.

Take AACACATG: the binding signal worked out at 0.138 normalized occupancy.

CCACGCGC: the binding signal is 0.157 normalized occupancy.

Consider AACGAGAC, for which the binding signal came to 0.075 normalized occupancy.

For AGGTGATG, the binding signal turned out to be 0.0834 normalized occupancy.

For GGAGAGAC, the binding signal was found to be 0.0742 normalized occupancy.

With AACGCATG, the binding signal came to 0.121 normalized occupancy.

CGTCACGA: the binding signal is 0.0766 normalized occupancy.

As for AACGTGGG, the binding signal came to 0.114 normalized occupancy.

In the case of AAAGGTGT, the binding signal worked out at 0.0816 normalized occupancy.

On to ACCATGTC, for which the binding signal amounted to 0.0794 normalized occupancy.

As for CACATGAG, the binding signal is 0.109 normalized occupancy.

On to CGTGTATA, for which the binding signal turned out to be 0.0906 normalized occupancy.

For CACTTTGA, the binding signal worked out at 0.0776 normalized occupancy.

Regarding AAGTGTGG, the binding signal is 0.0819 normalized occupancy.

CATACGGG: the binding signal was 0.0812 normalized occupancy.

Regarding AACGCGTT, the binding signal was 0.0813 normalized occupancy.

As to AGTGGTCG, the binding signal was 0.0719 normalized occupancy.

As for GATGCTAA, the binding signal was determined as 0.0749 normalized occupancy.

As to CAACTATG, the binding signal turned out to be 0.0846 normalized occupancy.

Take CCCGTGTC: the binding signal stood at 0.0814 normalized occupancy.

For ACAGCATG, the binding signal amounted to 0.127 normalized occupancy.

Turning to AACGCGTC, the binding signal came to 0.0723 normalized occupancy.

TACGTAGA: the binding signal worked out at 0.0768 normalized occupancy.

Regarding CCACCACG, the binding signal came to 0.0914 normalized occupancy.

Consider GATATGCA, for which the binding signal was 0.0792 normalized occupancy.

Consider CGCACGCC, for which the binding signal worked out at 0.0878 normalized occupancy.

ACGCGTGG: the binding signal was 0.139 normalized occupancy.

CATGCTAG: the binding signal turned out to be 0.106 normalized occupancy.

As for CCACGGGG, the binding signal was 0.097 normalized occupancy.

Turning to AATACACG, the binding signal was 0.0912 normalized occupancy.

CGATGTGA: the binding signal worked out at 0.0833 normalized occupancy.

Consider ATCATGTC, for which the binding signal was determined as 0.0895 normalized occupancy.

For the sequence AAAGCGCG, the binding signal is 0.0769 normalized occupancy.

For AATGCACG, the binding signal was 0.0974 normalized occupancy.

As to ACGTGTAG, the binding signal is 0.103 normalized occupancy.

As for CCACATAG, the binding signal was 0.0803 normalized occupancy.

GCCACAGC: the binding signal is 0.0723 normalized occupancy.

GAGCATGA: the binding signal is 0.0963 normalized occupancy.

On to AAAGCATA, for which the binding signal worked out at 0.0783 normalized occupancy.

For CCACGGGC, the binding signal was 0.076 normalized occupancy.

For the sequence AACGTAGC, the binding signal was 0.0749 normalized occupancy.

For the sequence CGTATGAG, the binding signal is 0.0785 normalized occupancy.

As to ACCATGGG, the binding signal amounted to 0.0927 normalized occupancy.

As for CGCTCACC, the binding signal turned out to be 0.0763 normalized occupancy.

For the sequence CTCATGTC, the binding signal is 0.0928 normalized occupancy.

Take GATGTGCA: the binding signal came to 0.0814 normalized occupancy.

With ACACATTA, the binding signal amounted to 0.0926 normalized occupancy.

On to ATTGCGCG, for which the binding signal was 0.0747 normalized occupancy.

Take AACAAATT: the binding signal worked out at 0.0736 normalized occupancy.

As to ACCACGCG, the binding signal came to 0.187 normalized occupancy.

On to CTGACTCA, for which the binding signal came out at 0.0764 normalized occupancy.

Turning to CCCGTGCA, the binding signal is 0.0874 normalized occupancy.

On to AGCCATGG, for which the binding signal stood at 0.0832 normalized occupancy.

As to AGATGTAT, the binding signal was found to be 0.0832 normalized occupancy.

For the sequence ACGCACCT, the binding signal came to 0.0799 normalized occupancy.

As for ACCATAAG, the binding signal was 0.0853 normalized occupancy.

Regarding ATATATGC, the binding signal was 0.0867 normalized occupancy.

On to AGGATGTG, for which the binding signal is 0.0831 normalized occupancy.

On to CCCACCCA, for which the binding signal is 0.0925 normalized occupancy.

Take GAAGTGCA: the binding signal was 0.0728 normalized occupancy.

ACGTGCGC: the binding signal was 0.113 normalized occupancy.

Regarding AACGTGAA, the binding signal was 0.0849 normalized occupancy.

CCGTGACA: the binding signal is 0.0807 normalized occupancy.

With GACATGGC, the binding signal came out at 0.0801 normalized occupancy.

Regarding CTACGCGC, the binding signal is 0.0727 normalized occupancy.

As to AGCGTATG, the binding signal amounted to 0.0754 normalized occupancy.

AGGTGGAA: the binding signal is 0.0722 normalized occupancy.

Turning to ACATGTGG, the binding signal is 0.209 normalized occupancy.

Turning to CACACGTA, the binding signal is 0.0925 normalized occupancy.

On to GCATGTCC, for which the binding signal was 0.0929 normalized occupancy.

CGTACACG: the binding signal was 0.0971 normalized occupancy.

Regarding CGTGATCC, the binding signal is 0.0811 normalized occupancy.

On to CCTTAGCC, for which the binding signal worked out at 0.0725 normalized occupancy.

With CTTAGCCA, the binding signal worked out at 0.0761 normalized occupancy.

As to ACACGCCC, the binding signal is 0.0863 normalized occupancy.
